Values joined by “and” are separate entries in the source; they are usually repeats but may differ in a detail not shown here. Identical values can stand only once. Out of some 410,000 compounds screened, about 18,000 (4.4%) were called active. Inconclusive results (about 7%) are left out. Rule as the data show it: active = activity change below about -60%; inconclusive = no clear call, values can overlap the other calls; inactive = above about -39%. For the sample, actives were picked, then their nearest neighbours and some compounds at random. More than one record can exist for a structure, and the calls need not agree.
Assay: qHTS Assay for inhibitors of the human cytomegalovirus (HCMV)
Details: HFF cells, HCMV-luciferase reporter, 72 h; at 57.5 µM; stronger effect = lower value
How it was run: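 Human foreskin fibroblasts infected with luciferase-reporter HCMV at MOI 1 PFU/cell, compounds at two doses. Luciferase measured 72 h post infection; normalized to buffer-only basal and Salinomycin (10uM) controls.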
% is scaled to controls: 0 for no effect and ±100 for the full control effect.

Structure (SMILES) | activity change, negative = inhibition
CCOC(=O)C1CCCN(S(=O)(=O)c2cc(-c3cc(C)no3)ccc2OC)C1 (centres undefined) | -10% (inactive)
Cc1cccc(Cn2c(CN3CCC(C(=O)NCc4ccccc4Cl)CC3)cc3ccccc32)c1 | -4.28% (inactive)
CC(=O)Nc1ccc(S(=O)(=O)N2CCn3cccc3C2C)cc1 (centres undefined) | 36.8% (inactive)
CCOC(=O)c1cc2c(=O)n3ccccc3nc2n(CC(C)C)c1=NC(=O)c1c(-c2c(F)cccc2Cl)noc1C | -12.3% (inactive) and -65.2% (active)
Cc1cccc(N2CCN(c3ccc(C(=O)O)cc3NC(=O)c3ccccc3F)CC2C)c1 (centres undefined) | -4.85% (inactive)
COc1ccc(Cc2nnc(N/N=C/c3ccccc3O)[nH]c2=O)cc1OC | -97.9% (active)
O=C(CCl)N(Cc1cccc([N+](=O)[O-])c1)c1cccc(Cl)c1 | -99.6% (active)
CCOC(=O)N1CCN(C(=O)COCc2cc(-c3ccc4c(c3)OCO4)on2)CC1 | -33.7% (inactive)
O=S(=O)(Nc1ccc(-c2ccc(N3CCOCC3)nn2)cc1)c1cc(Cl)ccc1Cl | -19.8% (inactive)
Cc1ccc(CNC(=O)CSc2c3c(nc4cc(Cl)ccc24)CCCC3)cc1 | -19.8% (inactive)
O=[N+]([O-])c1ccc(NC(=S)N2CCN(c3ccccn3)CC2)cc1 | -38.3% (inactive)
CCOc1ccccc1C(=O)NCc1ccc2c(c1)CCN2C(=O)c1ccc(F)cc1 | -15.6% (inactive)
COc1cc2[nH]c(=S)n(Cc3ccc(C)o3)c(=O)c2cc1OC | -9.57% (inactive)
COc1ccccc1OCCC(=O)OCC(=O)NCc1ccccc1 | 14.2% (inactive)
COc1ccc(N(C)S(=O)(=O)c2ccc3c(c2)CC(C)N3C(=O)C2CC2)c(OC)c1 (centres undefined) | -22.8% (inactive)
CC12CCC(C(=O)N(NC(=O)c3ccccc3O)C1=O)C2(C)C (centres undefined) | -81.2% (active)
CN(C(=O)c1ccc2c(c1)N(Cc1cccc(Cl)c1)C(=O)c1ccccc1S2=O)C1CCCCC1 (centres undefined) | -63.4% (active)
O=c1c2ccccc2nc(/C=C/c2ccco2)n1-c1ccccc1O | -24% (inactive)
COc1ccc(OC)c(NC(=O)C2CCCN(S(=O)(=O)c3ccc4c(c3)CCCC(=O)N4)C2)c1 (centres undefined) | 5.92% (inactive)
CCC(C)(C)NC(=O)CN(Cc1cccs1)C(=O)CNS(=O)(=O)c1ccc(F)cc1 | -8.36% (inactive)
CSc1ccc(NC(=O)Cn2nnnc2-c2ccccc2F)cc1 | 13% (inactive)
Cc1ccc(C(=O)Nc2nnc(C3=COCCO3)o2)cc1C | -0.804% (inactive)
Cc1c(Cl)cccc1-c1ccc(CNCCCSc2nnnn2C)o1 | -0.502% (inactive)

Structure (SMILES) | activity change, negative = inhibition
Cn1c(CN2CCOCC2)nc2cc(NC(=O)c3ccc(Cl)cc3)ccc21 | -84.5% (active)
O=C(N/C(=C\c1ccc(O)cc1)C(=O)N1CCCCC1)c1ccccc1 | -16.2% (inactive)
O=C(CNC(=O)c1ccco1)NNC(=O)c1ccc(Br)cc1 | -4.75% (inactive)
Cc1ccc(Oc2c(C(F)(F)F)oc3c(CN4CCCCC4)c(O)ccc3c2=O)cc1 | 13.5% (inactive)
COc1ccc(CCN2CC(C(=O)OCC(=O)NCc3ccccc3Cl)CC2=O)cc1OC (centres undefined) | 16.6% (inactive)
CC1CCCN(S(=O)(=O)c2ccc3[nH]c(=O)cc(C(=O)NCCc4ccc(Cl)cc4)c3c2)C1 (centres undefined) | -16.9% (inactive)
CCOC(=O)C1CCCN(C(=O)c2sc3nc(C)nc(N4CCOCC4)c3c2C)C1 (centres undefined) | -14% (inactive)
Cn1cnc2c1c(=O)n(Cc1c(Cl)cccc1Cl)c(=O)n2C | -6.74% (inactive)
Cc1cc2oc(C(=O)N(Cc3ccc(Cl)cc3)Cc3ccco3)c(C)c2cc1Cl | -14.8% (inactive)
NC(=O)c1ncc(C(F)(F)F)cc1Oc1ccc(F)cc1 | 0.451% (inactive)
CS(=O)(=O)c1ccccc1C(=O)Nc1ccc2sccc2c1 | 22.5% (inactive)
O=C1CCC(C(=O)OCC(=O)Nc2ccc(OC(F)F)cc2)=NN1 | 5.49% (inactive)
CCCNC(=O)c1onc(CSc2ccc(F)cc2)c1C(=O)NC(C)C | -14.5% (inactive)
CCOC(=O)c1c(NC(=O)/C=C/c2ccc(OC)cc2)sc2c1CCC(C)C2 (centres undefined) | -22.4% (inactive)
O=C(Nc1c(-c2ccc(F)cc2)nc2ccccn12)c1cccc(F)c1 | -69.4% (active)
COc1ccc(CNC(=O)c2cc3c(=O)[nH]c4ccc(C)cc4c3s2)c(OC)c1 | -17.4% (inactive)
CC(=O)Oc1cc2c(C(=O)NCCN3CCOCC3)c(C)oc2c2ccccc12 | 55.4% (inactive)
O=C(Nc1nnc(C2CC(=O)N(c3ccc(Cl)cc3)C2)s1)c1ccco1 (centres undefined) | 5.75% (inactive)
CCOC(=O)c1c(C)[nH]c(CCC(=O)Nc2ccc(OC)c(OC)c2)c1C | 41.8% (inactive)
CCN(C(=O)COC(=O)c1cc(S(=O)(=O)N2CCc3ccccc32)ccc1OC)C1CCS(=O)(=O)C1 (centres undefined) | -18% (inactive)
CCOc1ccc(N(Cc2ccccc2)C(=O)c2nc(S(C)(=O)=O)ncc2Cl)cc1 | -101% (active)
NC(=O)c1ccc(N2CCCC2)nc1 | 9.29% (inactive)
COc1ccc(CCNC(=O)COC(=O)Cc2ccccc2F)cc1 | 3.43% (inactive)

Structure (SMILES) | activity change, negative = inhibition
O=C(CSc1nc(-c2cccc(F)c2)[nH]c1-c1ccccc1)Nc1ccc2c(c1)OCO2 | -87.5% (active)
Cc1ccc(NC2=C(c3ccc(C(F)(F)F)cc3)C(=O)c3ccccc32)cc1F | -26.8% (inactive)
O=C(CN1C(=O)S/C(=C\c2ccccc2Cl)C1=O)NC1C=CS(=O)(=O)C1 (centres undefined) | -66.8% (active)
COc1ccc(N2C(=O)CSC23C(=O)N(Cc2cccc(F)c2)c2ccccc23)cc1Cl (centres undefined) | -38.5% (inactive)
COc1cccc(OCCOc2cccc(/C=N/n3cnnc3)c2)c1 | 27% (inactive)
CCc1ccc(Nc2nn3c(=O)c4cc5c(cc4nc3s2)OCO5)cc1 | 9.55% (inactive)
Cc1cc2oc(=O)cc(CN(C)Cc3ccc(OC(F)F)cc3)c2cc1Cl | 26.8% (inactive)
CCOC(=O)[C@]12Cc3cc(OC)ccc3[C@H]1N(C(C)C)C(=O)c1ccccc12 | -109% (active)
CCOc1cc(/C=N/NC(=O)c2cccc(S(=O)(=O)N3CCOCC3)c2)ccc1OCC(=O)N(C)C | -10.8% (inactive)
COc1cccc(C(c2c(O)cc(C)n(Cc3ccco3)c2=O)N2CCN(c3ccccc3)CC2)c1 (centres undefined) | 7.72% (inactive)
Cc1ccccc1OCc1nc2c3cnn(-c4ccccc4F)c3ncn2n1 | 2.88% (inactive)
O=C(Nc1ccccc1Br)c1cc(CN2CCCC2)on1 | 27.2% (inactive)
CCOC(=O)c1ccc(NC(=O)CCS(=O)(=O)c2ccc(C)cc2)cc1 | 0% (inactive)
CC(CCCc1ccccc1)NC(=O)c1nn(-c2ccc(Cl)cc2)nc1CO (centres undefined) | -5.56% (inactive)
Cc1ccccc1-n1c(C)cc(/C=N/NC(=O)c2ccc(CN3CCOCC3)cc2)c1C | -25.2% (inactive)
O=C(COc1ccccc1Cl)Nc1ccccc1C(=O)NC1CC1 | -2.06% (inactive)
COc1ccc(C(=O)OCC(=O)NCC2CCCO2)cc1[N+](=O)[O-] (centres undefined) | 15.2% (inactive)
COc1ccc(OC)c(NC(=O)Cn2c(=O)n(Cc3ccccc3)c(=O)c3ccccc32)c1 | -3.04% (inactive)
Cc1cn(C2C=CC(CO)O2)c(=O)[nH]c1=O (centres undefined) | -30.1% (inactive)
COc1ccccc1C(c1nnnn1C(C)(C)C)N1CCN(Cc2ccccc2)CC1 (centres undefined) | -19.3% (inactive)
Cc1ccc(C(=O)N/C(=C/c2cccs2)C(=O)N2CCCCC2)cc1 | -25.9% (inactive)
Cc1c(Cl)cccc1NC(=O)CSc1ccc(-c2cccnc2)nn1 | -12.1% (inactive)
NS(=O)(=O)c1ccc(CCNC(=O)CN2C(=O)c3ccccc3S2(=O)=O)cc1 | -13% (inactive)

Structure (SMILES) | activity change, negative = inhibition
COc1cc(Cl)c(NC(=O)C(NS(=O)(=O)c2cccs2)C(C)C)c(OC)c1 (centres undefined) | -10.2% (inactive)
CCOc1ccc(CCNC(=O)COC(=O)CCS(=O)(=O)c2ccc(C)cc2)cc1OCC | 55.9% (inactive)
CCOc1ccccc1CNC(=O)Nc1cn(CC(C)C)c(=O)c2ccccc12 | -2.27% (inactive)
O=C1/C(=C/c2cccs2)SC(=S)N1C1CCS(=O)(=O)C1 (centres undefined) | -80.8% (active)
COc1cccc(CNC(=O)C(=O)NCC(c2cccs2)S(=O)(=O)c2ccccc2)c1 (centres undefined) | -19.1% (inactive)
O=C1NC(=O)N(CCc2ccc(F)cc2)C(=O)/C1=C/C=C/c1ccccc1 | -71.6% (active)
COc1ccc(CNC(=O)C(C)n2nc(C)c3c(C)n(-c4ccccc4)nc3c2=O)c(OC)c1 (centres undefined) | -15.4% (inactive) and -69.2% (active)
CCCCCn1c(=O)[nH]c2cc(C(=O)Nc3cc(C)cc(C)c3)ccc2c1=O | -0.639% (inactive)
O=C(c1cc(C(=O)N2CCN(c3ccc(F)cc3)CC2)cc([N+](=O)[O-])c1)N1CCN(c2ccc(F)cc2)CC1 | -66.2% (active)
Cc1ccc(CCNC(=O)c2nnc(Cc3cccc(F)c3)o2)cc1 | -16.3% (inactive)
CCc1cc2c(cc3c(=O)n(CC(=O)N4CCN(c5cc(Cl)ccc5C)CC4)ncn32)s1 | 85.8% (inactive)
CNS(=O)(=O)c1ccc(C(=O)NCC(=O)NCCc2ccc3c(c2)OCCO3)cc1 | -5.01% (inactive)
CO/N=C/CC(=O)c1ccc(OC)cc1 | -35.1% (inactive)
CCC1(C)Cc2c(sc3[nH]c(=S)n(Cc4ccccc4)c(=O)c23)CO1 (centres undefined) | -69.4% (active)
Cn1c(=O)c2c(nc(NCCc3ccccc3)n2Cc2ccccc2Br)n(C)c1=O | 6.41% (inactive)
O=C(NCCCN1CCCC1=O)C(=O)NCC1OCCN1S(=O)(=O)c1ccc(Br)cc1 (centres undefined) | -19.1% (inactive)
CN(C(=O)CCN1C(=O)/C(=C/c2ccccc2F)SC1=S)C1CCS(=O)(=O)C1 (centres undefined) | -63.4% (active)
COc1ccccc1N1CCN(CC(=O)Nc2ccnn2C2CCCC2)CC1 | -12% (inactive)
O=C(CCn1c(=O)c2sccc2n(Cc2ccc(F)cc2)c1=O)NCc1ccc2c(c1)OCO2 | 14.2% (inactive)
O=C(C1CC1)N1CCc2cc(Br)cc(S(=O)(=O)N3CCN(c4ccccc4F)CC3)c21 | 6.64% (inactive)
